# Data taken from PubChem BioAssay (NCI).
# This is part of a sample that, as a whole, favours compounds with a hit. Of some 83,000 tested, about 20% had one in any assay.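 A percent growth of 40 corresponds to 60% growth inhibition; 0 means no net growth; -100 means all cells died. Active threshold: below 10.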 A number with no mark means an inactive call. The source made the active and inactive calls.
# Assays:
# Assay in all cases: NCI-60 one-dose screen, 48 h (100 = growth as untreated, 0 = no growth, -100 = all killed)
# Conditions in all cases: 10 µM unless noted
# DU-145 prostate = system: DU-145 prostate
# K-562 leukemia = system: K-562 leukemia
# MALME-3M melanoma = system: MALME-3M melanoma
# MDA-MB-231 breast = system: MDA-MB-231 breast
# RXF 393 renal = system: RXF 393 renal
# SF-268 CNS = system: SF-268 CNS
# SF-295 CNS = system: SF-295 CNS
# SF-539 CNS = system: SF-539 CNS
# UACC-257 melanoma = system: UACC-257 melanoma
# M14 melanoma = system: M14 melanoma
# HCT-15 colon = system: HCT-15 colon
# HT29 colon = system: HT29 colon
# SNB-75 CNS = system: SNB-75 CNS
# SNB-19 CNS = system: SNB-19 CNS
# U251 CNS = system: U251 CNS
# PC-3 prostate = system: PC-3 prostate
# SK-MEL-5 melanoma = system: SK-MEL-5 melanoma
# UACC-62 melanoma = system: UACC-62 melanoma
# LOX IMVI melanoma = system: LOX IMVI melanoma
# SK-MEL-28 melanoma = system: SK-MEL-28 melanoma
Structure (SMILES),growth (DU-145 prostate) [%],growth (K-562 leukemia),growth (MALME-3M melanoma),growth (MDA-MB-231 breast),growth (RXF 393 renal),growth (SF-268 CNS),growth (SF-295 CNS),growth (SF-539 CNS),growth (UACC-257 melanoma) [%],growth (M14 melanoma),growth (HCT-15 colon) [%],growth (HT29 colon),growth (SNB-75 CNS),growth (SNB-19 CNS),growth (U251 CNS),growth (PC-3 prostate) [%],growth (SK-MEL-5 melanoma),growth (UACC-62 melanoma) [%],growth (LOX IMVI melanoma),growth (SK-MEL-28 melanoma)
CC(=O)Oc1ccccc1C(=O)N=C1[Se]CCCN1C(=O)c1ccccc1OC(C)=O,15.8,32.1%,-27.1% (active),-57.6% (active),6.8% (active),-14.1% (active),17.5%,-42.5% (active),57.4,-10.4% (active),21.5,95.5%,-28.9% (active),-55.1% (active),23.4%,19.6,74.8%,73.6,-64.1% (active),18.5%
CCN1C(=O)N(CC)C2Nn3c(s/c(=C4\C(=O)N(CCC(C)C)c5ccccc54)c3=O)=NC21 (stereo not given),96.3,26.1%,79.8%,78.3%,84.5%,82.5%,98.5%,86.8%,66.3,56.6%,47,112%,59.2%,88.6%,87.7%,63.2,89.5%,67.1,91.7%,78.6%
CC(=O)CC[C@H]1C(=O)N[C@@H](C(C)C)C(=O)N[C@@H](Cc2cc(O)cc(F)c2)C(=O)N2CCC[C@H](N2)C(=O)O[C@H](/C(C)=C/C=C/C(=O)OC(C)(C)C)C/C=C/C=C/[C@H](O)[C@H](C)[C@H]1O,42.6,21.6%,73.6%,47.5%,-5.28% (active),54.4%,50.2%,66.8%,53,54.9%,26.6,29.6%,54.6%,70%,43.3%,48.6,51%,52.4,48.6%,59.4%
O=CN1N=C(c2ccc(Nc3ccnc4cc(Cl)ccc34)cc2)CC1c1ccccc1 (stereo not given),35.8,11.8%,24.7%,32.9%,31.4%,37.4%,17.4%,25.9%,63.3,25.6%,15.4,11.6%,56.4%,52.8%,34.5%,42.4,1.49% (active),38.4,13.7%,44.4%
CC(=O)O.CN1[CH-]N(Cc2ccc(C#N)cc2)c2ccccc21.[Ag+],111,45.8%,102%,110%,117%,109%,110%,106%,81.2,100%,102,94.7%,94.7%,109%,97.4%,91.1,41.7%,112,91.8%,95.3%
S=C(c1cccs1)N1CCN(c2cccc(Cl)c2)CC1,98.3,93.5%,80.9%,92.5%,100%,104%,111%,99.8%,105,99.4%,88.7,89.8%,100%,102%,93.7%,89.5,92.1%,88.1,109%,104%
Cc1ccc(-c2nc3c(c(-c4ccccc4)nn3-c3ccccc3)c(-c3ccc(O)cc3)c2C#N)cc1,60.5,22.3%,75.1%,45.9%,-10.4% (active),60.2%,-20.9% (active),15.2%,93.9,60.3%,28.8,107%,40.5%,69.1%,41.6%,34.3,77.6%,63.7,12.2%,67.1%
COc1ccc2sc3c(NCCCN(C)C)nc4ccccc4c3c(=O)c2c1,41.3,-21.9% (active),58%,-6.11% (active),44.1%,66.4%,83.7%,1.35% (active),76.7,-57.8% (active),50.2,-47.5% (active),53.5%,71.4%,-1.18% (active),63,66.4%,77.3,-100% (active),-73.1% (active)
